Screening results as filed in PubChem.
iPSC survival up: enhancers of human iPSC single-cell survival; hiPSC single-cell survival, ATPlite luminescence; 100% = ROCK inhibitor wells, 0% = DMSO; survival enhancement, % at 20 µM; hit rate 0.044% among 360,000; in the data active means survival enhancement above about 18%;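 further: cells exposed to compounds for 16 hours before the ATP read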
TWEAK Fn14 block: TWEAK-Fn14 signaling inhibition; TWEAK-stimulated Fn14 reporter cells, luciferase luminescence, 8 h; hit rate 2% among 360,000; AID 1159606; inhibition, % at 10 µM; in the data active means inhibition above about 50%
HIF-2a inh: inhibitors of HIF-2a; inhibition, % at 18.8 µM; 786-0 RCC cells HIF-2a reporter, luciferase luminescence, overnight; hit rate 0.72% among 360,000;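 active means inhibition of the luminescence signal of 40% or more relative to plate controls, in a single-dose primary screen at 18.75 µM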
KKLEB cytotox: counter-screen for CF NF-kB inhibitors: cytotoxicity; activity change (cytotoxicity), % at 5 µM; hit rate 0.36% among 360,000; KKLEB CF airway cells viability, ATPlite luminescence, overnight; active compounds read low; cells stimulated with P. aeruginosa culture filtrate;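 active means corrected activity change at or below -50% at 5 µM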
CF NFkB block: inhibitors of cystic fibrosis induced NF-kB | AID 588850 | hit rate 0.86% among 360,000 | inhibition, % at 5 µM | KKLEB NF-kB-GFP reporter, PAF-induced, GFP fluorescence overnight;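 active means at least 50% inhibition at 5 µM, scaled per plate between neutral and stimulator controls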;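 further: PAF is a Pseudomonas aeruginosa culture filtrate used as stimulus; plate controls were PAF-stimulated DMSO wells for no effect and unstimulated DMSO wells for full effect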
LGR2 inh: inhibitors of bursicon-induced Drosophila LGR2 receptor cAMP signaling; HEK293 LGR2, CRE-luciferase, bursicon-stimulated, 4 h; inhibition, % at 9.99 µM; hit rate 0.35% among 380,000; AID 720647;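 active means drop in luminescence signal, shown as inhibition above about 50% in the replicate tests, limit read from the data, passing the limit was not always enough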;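 further: agonist challenge used bursicon conditioned medium at about half maximal strength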
CF NFkB conf: CF NF-kB inhibition confirmation, single concentration. AID 602472. inhibition, % at 5 µM. KKLEB CF airway cells, PAF-induced NF-kB-GFP fluorescence, overnight. shares compounds with CF NFkB block. hit rate 64% among 1,300; in the data active means inhibition above about 40%;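 further: stimulus PAF is a Pseudomonas aeruginosa filtrate and not platelet activating factor; plate controls were DMSO wells with stimulus for no effect and unstimulated DMSO wells for full effect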
Active calls of the source: *; ? = inconclusive; · = not tested or not shown. An excerpt weighted towards active compounds, which were near 2.3% of everything screened.

SMILES	iPSC survival up	TWEAK Fn14 block	HIF-2a inh	KKLEB cytotox	CF NFkB block	LGR2 inh	CF NFkB conf
O=c1cc(-c2ccccc2Cl)oc2cc(O)cc(O)c12	-2	36	-128	-1	66*	-15	77*
Cc1ccc2oc(=O)c3cnn(CC(=O)Nc4cc(-c5cccc(F)c5)no4)c3c2c1	1	17	-1	-42	53*	-8	16
O=C(Nc1ccc(Cl)c(Cl)c1)N[C@@H]1CC[C@H](CCn2cc(C3CCCC3)nn2)O[C@@H]1CO	·	·	·	·	·	6	·
CCCc1nc2ccc(NC(=O)c3cccs3)cc2c(=O)n1Cc1ccc(Cl)cc1	2	18	-99	-2	6	-9	·
COc1ccc(Nc2nc(-c3cccs3)nc3ccccc23)cc1S(=O)(=O)N1CCOCC1	0	97*	-83	-36	90*	16	103*
O=C(O)[C@@H]1[C@@H](CO)[C@@H]2Cn3c(ccc(-c4ccccc4)c3=O)[C@@H]2N1Cc1ccccc1F	·	·	·	·	·	-7	·
COCCCNC(=O)c1c(N)n(/N=C/c2cccnc2)c2nc3ccccc3nc12	2	26	1	-4	-31	·	·
CC(=O)NC(CC(C)C)C(=O)NC(Cc1ccccc1)C(=O)CCl (stereo not drawn)	-3	10	-9	-21	52*	-2	56*
C=C(CCC(=O)c1ccccc1)C(=O)c1ccccc1	-2	57*	-50	-40	80*	·	-63
CC(=O)c1ccc(-n2c(C)c(C(C)=O)c3cc(O)ccc32)cc1	-1	43	13	16	56*	13	66*
Cn1c(COc2ccccc2O)[n+](C)c2ccccc21	1	11	7	-10	-7	-3	·
O=C(NCc1ccc(F)cc1)[C@@H]1[C@@H](CO)[C@@H]2Cn3c(cccc3=O)[C@H]1N2	·	·	·	·	·	2	·
COc1cc(CN2CCc3ccccc3C2)cc([N+](=O)[O-])c1O	1	0	16	9	3	-1	·
COc1cc(C2C3=C(COC3=O)Oc3cc4c(cc32)OCO4)ccc1O (stereo not drawn)	-2	-20	13	3	15	9	·
COC(=O)c1ccc2ccccc2n1	2	2	-19	-8	-10	·	·
S=C(Nc1cccc2ccccc12)Nc1cccc2ccccc12	-2	92*	-78	-37	84*	-4	11
O=C(Nc1ccc(Oc2ccccc2)cc1)c1ccc2sc([C@H]3C[C@H](O)[C@@H](CO)O3)nc2c1	-3	95*	-97	6	54*	25	46*
Cc1cccc(CN2C(=O)/C(=C\c3ccc(C(=O)NCCN4CCOCC4)cc3)Sc3ccccc32)c1	0	41	9	5	82*	·	-16
Oc1c(C(c2ccccc2)N2CCCCC2)ccc2ccccc12 (stereo not drawn)	-2	15	11	-31	68*	-5	27
CCc1ccc(-c2nnn(CCC#N)n2)cc1	0	-12	-98	18	-4	-25	·
Cc1ccc(/C=C2\SC(=S)N(CCCC(=O)N3CCOCC3)C2=O)cc1	0	-2	58*	-9	4	1	·
Cc1ccc2c(c1)C(=O)C(=O)N2Cc1ccc(Br)cc1	-2	2	-8	-22	62*	-14	81*
COc1ccc(Cl)cc1NC(=O)c1nnn(CC(=O)Nc2ccc(OC)c(OC)c2)c1N	0	-33	-1	-24	50*	-9	4
COCc1cc(S(=O)c2ccc(Cl)cc2)nc(C)n1 (stereo not drawn)	-4	64*	29	0	87*	19	83*
CC(=O)c1c(C)n(-c2ccccc2)c2ccc(O)cc12	0	46	16	-16	59*	·	72*
SMILES	iPSC survival up	TWEAK Fn14 block	HIF-2a inh	KKLEB cytotox	CF NFkB block	LGR2 inh	CF NFkB conf
C[C@@H]1CN([C@H](C)CO)C(=O)c2cc(NC(=O)Nc3ccc(C(F)(F)F)cc3)ccc2O[C@H]1CN(C)S(=O)(=O)c1ccc(Cl)cc1	-3	53*	0	-6	64*	0	70*
COc1ccc(CNC(=O)C[C@H]2C[C@H](C(=O)N3CCCCC3)[C@@]3(CCc4ccccc4)c4[nH]c5ccc(Cl)cc5c4CCN3C2=O)cc1OC	0	39	-27	-10	51*	7	39
CC(C)NC(=O)N[C@H]1CC[C@@H](CC(=O)NCCN2CCCC2)O[C@H]1CO	·	·	·	·	·	6	·
C/C(=C\[C@@H](NP(=O)(c1ccccc1)c1ccccc1)c1ccccc1)CO[Si](c1ccccc1)(c1ccccc1)C(C)(C)C	-3	1	3	-33	54*	·	31
CCC(Oc1ccccc1)C(=O)Nc1ncc([N+](=O)[O-])s1 (stereo not drawn)	-1	8	-77	-3	50*	3	46*
CC(C)NC(=O)N[C@@H]1C=C[C@@H](CC(=O)O)O[C@H]1CO	·	·	·	·	·	-9	·
O=C(NCC(c1ccc(F)cc1)N1CCOCC1)c1ccc([N+](=O)[O-])o1 (stereo not drawn)	-2	-9	9	-1	64*	17	26
C[C@@H]1CN([C@H](C)CO)C(=O)c2cc(NC(=O)Nc3ccc(C(F)(F)F)cc3)ccc2O[C@H]1CN(C)S(=O)(=O)c1cccs1	-1	42	33	1	57*	5	81*
CN(C)CCCNC(=O)C[C@@H]1CC[C@H]2[C@@H](COC[C@@H](O)CN2Cc2ccc(Cl)c(Cl)c2)O1	·	·	·	·	·	13	·
O=C(C[C@H]1CC[C@@H]2[C@H](COC[C@@H](O)CN2S(=O)(=O)c2ccc(Cl)cc2)O1)N[C@@H]1CCN(Cc2ccccc2)C1	·	·	·	·	·	-9	·
Cc1ccc2nc(NCCc3ccc(Cl)cc3)c3nncn3c2c1	1	-26	-4	-13	0	8	·
COCCN(C[C@H]1N[C@H](CO)[C@@H]1c1ccccc1)C(=O)NC1CCCC1	·	·	·	·	·	-4	·
Cc1ccc(S(=O)(=O)Nc2cccc3c2O[C@@H](CN(C)C(=O)NC2CCCCC2)[C@@H](C)CN([C@H](C)CO)C3=O)cc1	·	·	·	·	·	-3	·
Fc1ccc(-n2cc(-c3ccccc3)c3c(N4CCOCC4)ncnc32)cc1	1	24	17	-2	86*	10	104*
Cc1cccn2c(CNCC3(c4ccccc4)CCCC3)c(C(=O)N3CCOCC3)nc12	0	18	13	-28	59*	?	6
O=C(NCCc1c[nH]c2ccccc12)C(=O)NCC(c1ccco1)N1CCN(c2ccc(F)cc2)CC1 (stereo not drawn)	2	-1	21	-48	51*	1	-17
Cc1onc(-c2ccccc2Cl)c1C(=O)Oc1cc(N)n(S(=O)(=O)c2ccc(F)cc2)n1	1	28	23	-21	62*	·	28
